# Most compounds without a hit are left out; they make up all but 4% or so of the library.
# GRIN3A LBD mod: modulators (binders) of human NR3A ligand-binding domain; NR3A LBD differential scanning fluorimetry, Tm shift; 0% = protein alone, 100% = glycine-bound protein; Tm shift relative to glycine control, % at 25 µM; 340,000 compounds, 2.5% hits; AID 1259313;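 active = melting temperature shift of at least 10% of the positive control shift, at one fixed dose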
# FAS TE block: blocks the thioesterase domain of human fatty acid synthase; P49327; recombinant FAS-TE, OMFH fluorogenic substrate, fluorescence endpoint; inhibition, % at 15 µM; 360,000 compounds, 0.67% hits; AID 602261;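 active = compounds whose normalised, plate-corrected inhibition of enzyme fluorescence in the single-dose primary screen is 50% or more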
# ADAM10 inh: inhibitors of human ADAM10 | O14672 | recombinant ADAM10, EDANS/DABCYL FRET peptide cleavage, 3 h | inhibition, % at 7 µM | 370,000 compounds, 0.62% hits | AID 720582;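 active = inhibition above a per-campaign cutoff equal to the mean of compounds falling between control-based bounds plus 3 SD, cut at about 20% in these data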
# Target sequence (O14672 214-748 limits assumed): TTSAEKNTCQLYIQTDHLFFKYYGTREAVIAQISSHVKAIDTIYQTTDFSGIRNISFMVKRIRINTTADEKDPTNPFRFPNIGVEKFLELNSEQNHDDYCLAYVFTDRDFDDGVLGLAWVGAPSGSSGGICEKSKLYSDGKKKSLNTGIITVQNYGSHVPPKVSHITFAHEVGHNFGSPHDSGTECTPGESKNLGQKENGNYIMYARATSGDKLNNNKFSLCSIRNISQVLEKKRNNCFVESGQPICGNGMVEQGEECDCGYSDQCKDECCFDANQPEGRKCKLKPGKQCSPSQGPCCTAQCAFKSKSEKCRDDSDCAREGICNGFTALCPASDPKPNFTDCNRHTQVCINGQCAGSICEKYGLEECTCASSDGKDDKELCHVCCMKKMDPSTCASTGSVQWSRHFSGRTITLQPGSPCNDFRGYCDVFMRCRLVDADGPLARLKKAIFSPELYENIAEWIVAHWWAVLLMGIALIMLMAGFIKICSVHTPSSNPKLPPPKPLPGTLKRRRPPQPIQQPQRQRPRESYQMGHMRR
# ADAM17 inh: inhibits human ADAM17; P78536; inhibition, % at 6.95 µM; 370,000 compounds, 0.83% hits; recombinant ADAM17, EDANS/DABCYL FRET peptide cleavage;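 active = inhibition above the mean of compounds lying between control limits plus 3 SD, set per campaign, cut at about 8.5% in these data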
# aDG glyco act: alpha-DG glycosylation activation; Pro5-aDG cells, alpha-DG glycosylation AlphaScreen (IIH6); 0% Pro5, 100% B10-LARGE cell signal; AID 624168; 360,000 compounds, 0.22% hits; activation, % at 10 µM;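 active = activation of at least 8% versus controls, or a plate z-score of at least 8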;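 also: Pro5 are CHO cells carrying HIG-tagged alpha-DG that lacks glycosylation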
# A number is an active result; - = inactive; . = no result shown.
SMILES,GRIN3A LBD mod,FAS TE block,ADAM10 inh,ADAM17 inh,aDG glyco act
CCCN(CCC)Cc1c(C(=O)N/N=C/c2c[nH]c3ccccc23)nnn1-c1nonc1N,22,-,-,-,-
Cc1cc(S(=O)(=O)N2CCCC2C(=O)N2CCOCC2)c(C)cc1Cl (configuration not stated),58,-,-,-,-
O=C(Nc1cccc(F)c1)Nc1ccc2c(c1)CCC2,42.6,-,-,-,-
O=C(Nc1ccc2oc(-c3ccccc3)nc2c1)c1cccs1,10.7,-,-,-,-
COc1ccc(C(=O)Nc2ccc(S(=O)(=O)N3CCCC3)cc2)cc1[N+](=O)[O-],41,-,-,-,-
O=C(Nc1cc(-c2ccccc2)[nH]n1)c1ccc(Cl)cc1,18,-,-,-,-
CCCCOC(=O)c1nc(Cl)c(Cl)c(N)c1Cl,12.6,-,-,-,-
C/C=C(\C)C(=O)Nc1cccc(C2=NOC3(C2)C[C@@H](C(N)=O)N(C(=O)c2cc([N+](=O)[O-])cc([N+](=O)[O-])c2C)C3)c1 (some centres not stated),-,-,-,-,-
Cc1cccc(C2=NN(c3ccccc3)[C@H](CO)[C@H]2c2ccc(Cl)cc2)c1,23,-,-,-,-
O=C(c1cnc(Cc2c[nH]c3ccccc23)c(I)c1)N1CCCCC1,.,-,-,-,-
COc1cc(/C=N/NC(N)=S)ccc1OC(=O)c1ccc(C)cc1,26,-,-,-,-
CN(C)c1ccc(Nc2ncnc3ccc(Br)cc23)cc1,-,-,-,-,-
COc1cccc(OC)c1OCCCOc1ccc(C)cc1Br,10,-,-,-,-
O=C(CCCSc1nc(-c2ccco2)cc(C(F)(F)F)n1)Nc1ccc2c(c1)OCO2,-,-,25.6,-,-
O=C(CSc1nnc(SCc2ccc(Cl)cc2)s1)N/N=C/c1c[nH]c2ccccc12,23.8,-,-,-,-
CC(=O)Oc1ccc2c(c1)OC(c1ccccc1)CC21CC(C)(C)NC(=O)N1 (configuration not stated),-,-,-,-,-
O=C(Nc1ccc(Cl)c(Cl)c1)Nc1ccc(Br)cc1F,40,-,-,-,-
COc1ccc(NC(=O)/C=C/C(=O)O)c([N+](=O)[O-])c1,-,-,-,-,-
COc1cccc(-c2nnc(-c3ccccc3[N+](=O)[O-])o2)c1,-,-,-,-,-
CC1CCCN(c2ccc(/C=C(\C#N)c3nn(-c4ccccc4)c(N)c3C#N)cc2[N+](=O)[O-])C1 (configuration not stated),11.6,-,-,-,-
Cc1cc(O)c(/C=N/Nc2ccc(Cl)cc2)c(=O)o1,-,-,-,-,6.5
O=C(/C=C/c1ccco1)NC(=S)Nc1nc(-c2ccc(Cl)cc2)cs1,129,-,-,-,-
CC(=O)Nc1ccc(/C=C/c2noc(-c3ccccc3O)n2)cc1,11.9,-,.,.,-
NC(=S)N/N=C\c1ccccc1OCc1ccccc1,-,-,-,-,-
CC(C)c1c(C(=O)N/N=C/C=C/c2ccccc2)nnn1-c1nonc1N,17,-,-,-,-
SMILES,GRIN3A LBD mod,FAS TE block,ADAM10 inh,ADAM17 inh,aDG glyco act
N=c1c(C(=O)NCc2ccc(F)cc2)cc2c(=O)n3ccccc3nc2n1CCCN1CCOCC1,-,-,-,-,-
COc1cccc(/C=C/C(=O)OCC(=O)Nc2ccc3c(c2)OCCO3)c1,.,-,-,-,-
CC(=O)Nc1ccc(S(=O)(=O)N2CCCN(S(=O)(=O)c3ccc(C)cc3)CC2)cc1,-,-,-,-,-
Cc1ccc(Cn2nc(C)c(NC(=O)CCCn3nc(C)c([N+](=O)[O-])c3C)c2C)cc1,-,-,-,-,-
COc1cc(/C=C/C(=O)NC(=O)c2ccccc2O)ccc1O,-,-,-,-,-
COC(=O)c1cn[nH]c1NC(=S)Nc1ccc(C)cc1Cl,30,-,-,-,-
COc1ccc(CNc2ccc([N+](=O)[O-])cc2C)cc1,-,-,-,-,-
COc1ccc(-c2cc(-c3ccccc3O)[nH]n2)cc1,-,-,-,-,-
O=C(CNc1ccccc1)N/N=C/c1c[nH]c2ccccc12,-,-,-,-,-
CCOCCCNC(=O)C1(O)c2cc(Br)ccc2NC(=O)N1c1cccc(OC)c1 (configuration not stated),-,-,-,-,-
CC1=CS(=O)(=O)CC1Sc1ncn[nH]1 (configuration not stated),-,-,-,-,-
N#CC1=C(N)N(c2ccccc2)C2=C(C(=O)CCC2)C1c1cccs1 (configuration not stated),-,-,-,-,-
Cc1nccc(-c2cccc(NC(=O)Nc3ccc(Cl)cc3)c2)n1,25,-,-,-,-
COC(=O)c1ccc(CSc2nc3ccccc3c(=O)n2C)o1,-,-,-,-,-
COc1cccc2cc(-c3nnc(-c4ccccc4)o3)c(=O)oc12,-,-,-,-,-
COc1cccc(/C=N/NC(=O)c2nnn(-c3nonc3N)c2C(C)C)c1,26,-,-,-,-
COc1ccc(C(=O)Nc2ccc(NC(=O)c3ccco3)cc2)cc1,16.3,-,-,-,-
COc1ccccc1/C=C/C(=O)OCC(=O)c1cc(C)n(C)c1C,-,-,-,-,-
COc1ccc(N=C2S/C(=C\c3ccc(OCC(=O)O)cc3)C(=O)N2CCc2c[nH]c3ccccc23)cc1,-,-,-,9.2,-
CC(=O)c1ccc(NC(=O)CSCC(=O)Nc2ccc3ccccc3c2)cc1,13.2,-,-,-,-
COc1ccc2c(c1)cc(C(=O)N/N=C/c1c(O)c(C(=O)O)cc3ccccc13)n2C,11,-,-,-,-
Cc1cc(C(=O)N/N=C\c2ccc(COc3ccc([N+](=O)[O-])cc3)o2)ccc1[N+](=O)[O-],-,-,-,-,-
COc1cc(/C=C/c2noc(-c3ccccc3O)n2)ccc1OC(C)=O,-,-,-,-,-
Cc1nn(-c2ccccc2)c2sc(C(=O)NC3CCCCCCC3)cc12,.,.,-,-,.
Cc1c[nH]c2cccc(-c3ccc(OCc4ccccc4)cc3)c12,.,.,-,-,.
COc1ccc(OCC(=O)c2c[nH]c3ccccc23)cc1,14,-,-,-,-
Nc1[nH]c(C(=O)c2ccccc2)c(-c2ccc3ccccc3c2)c1C(=O)NCc1cccc2ccccc12,.,.,-,-,.
CCS(=O)(=O)C1=NN2C(=N)/C(=C\c3ccc(OCCOc4cccc(OC)c4)c(OC)c3)C(=O)N=C2S1,15,-,-,-,-
